# Assay outcomes from PubChem BioAssay.
# MCF10A rerep = inducers of DNA re-replication in MCF 10A breast cells; MCF 10A DNA re-replication, Hoechst nuclear intensity, 48 h; actives 2.9% (n = 350,000); Potency, µM (series often up to 46.1 µM), without a hit: top-dose activity, positive = re-replication, usual class: activators; note: % of control where 0% means no effect; nearly all actives have a fitted effect of over 50% in size
# SW480 rerep = induces DNA re-replication in SW480 colon adenocarcinoma cells. SW480 DNA re-replication, Hoechst DNA content imaging, 48 h. Potency, µM (highest dose often 46.1 µM), for the others: at the top dose re-replication activation, most hits filed as activators. actives 1.8% (n = 340,000); note: % of control where 0% means no effect; nearly all actives have a fitted effect of over 55% in size
#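 SW480 cells exposed to compounds for 48 hr at 37 C, 5% CO2, then Hoechst-stained 40 min. Nuclear DNA content imaged by fluorescence scanning (405 nm excitation, 500-530 nm emission); re-replication scored as increased high-intensity nuclei.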
# KB-V1 cytotox = kills drug-selected multidrug resistant KB-V1 cells | KB-V1 MDR cells viability, CellTiter-Glo, 72 h | Potency, µM (doses to about 46.1 µM), most hits filed as cytotoxic | actives 3.4% (n = 400,000); note: % is set by controls: 0 for no effect and ±100 for the full control effect; nearly all actives have a fitted effect of over 60% in size
#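 qHTS viability screen in drug-selected KB-V1 MDR cells: 72 h compound treatment at 37 degrees C, ATP luminescence end point.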
# PINK1 expr mod = PINK1 expression modulation. PINK1 immunofluorescence, high-content cytometry, 24 h. Potency, µM (top dose mostly 76.6 µM), without a hit: at the highest dose activation (PINK1 increase), usual class: activators. actives 0.2% (n = 410,000); active = well fitted activation curve with a large enough effect; inconclusive = small, poorly fitted or top-dose-only effect; cell line not stated here; note: % of control where 0% means no effect; nearly all actives have a fitted effect of over 65% in size
#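 Compound titrations (5 concentrations, 24 h) on a stable cell line; DMSO and CCCP controls. Endpoint: fixed-cell PINK1 immunofluorescence with mitochondrial, cell and nuclear markers, scanned by microplate cytometer.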
# KB-3-1 tox = kills parental KB-3-1 adenocarcinoma cells; KB-3-1 viability, CellTiter-Glo ATP luminescence, 72 h; Potency, µM (titrated, usually from 46.1 µM), most hits filed as cytotoxic; actives 1.4% (n = 400,000); note: % is set by controls: 0 for no effect and ±100 for the full control effect; nearly all actives have a fitted effect of over 60% in size
#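 Cytotoxicity measured as CellTiter-Glo luminescence after 72 h at 37 C. Compound titrations were pinned onto drug-naive KB-3-1 parental adenocarcinoma cells grown in DMEM with 10% FBS, and normalized data fitted to concentration-response curves.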
# An asterisk follows results filed as active; i = inactive; ? = inconclusive; . = not tested or not shown; [ ] = remark or other dose. In the library only some 6.7% were active in any assay of this set; here they are far more common. Unless noted, calls come from the whole dose curve; as a rule, active = well fitted curve in the direction sought with a large enough effect; inconclusive = small, poorly fitted or top-dose-only effect, or another doubt; inactive = no such curve, though single readings can be large; an effect the other way counts as inactive or inconclusive. Potency is the fitted concentration of half-maximal effect.
SMILES,MCF10A rerep,SW480 rerep,KB-V1 cytotox,PINK1 expr mod,KB-3-1 tox
O=C(/C=C/c1ccc([N+](=O)[O-])cc1)c1cccs1,1%,?,i,2%,i
COC(=O)c1c(NC(=O)CC2Nc3ccccc3NC2=O)sc(C)c1C (stereo not drawn),10µM*,4%,?,?,i
Cc1cc2nc(-c3ccc(Cl)cc3)c(CC3CCCCC3)n2c(C)c1Br,.,.,i,7%,i
COc1ccc(-c2cc(C(=O)NCc3ccc(F)cc3)c3c(-c4ccc(F)cc4)[nH]nc3n2)cc1OC,.,.,?,9%,?
CC1=C(C(=O)NC2CCCc3c2cnn3-c2cccc(C)c2C)OCCO1 (stereo not drawn),2%,0%,?,1%,?
Cc1ccc(-c2csc(N(C)C(=O)c3c(C)nn(-c4ccccc4)c3Cl)n2)cc1,5.8µM*,-5%,?,4%[38.3 µM],i
Cc1ccc2nc(N3CCN(C(=O)CCCC(=O)O)CC3)nc(-c3ccccc3)c2c1,?,3%,i,-1%,i
C=CCSc1nnc(NC(=O)c2cccc(S(=O)(=O)N(C)c3ccccc3)c2)s1,?,-1%,16µM*,3%,i
Cc1ccc(C)c(N2CCN(S(=O)(=O)c3c(C)noc3/C=C/N(C)C)CC2)c1,21µM*,4%,?,9%,?
CCN(CC)S(=O)(=O)c1cc(NC(=O)C(C)N(C)CC(=O)Nc2c(C)cccc2C)ccc1C (stereo not drawn),24%,28%,5.2µM*,0%,?
O=C(NCc1ccccc1)c1ccc(CN2CCOCC2)cc1,13%,2%,i,-1%,i
COc1ccc(C(CNC(=O)c2ccc(S(=O)(=O)N3CC(C)CC(C)C3)cc2)N(C)C)cc1 (stereo not drawn),?,?,.,-1%,.
CN(C)c1ccc(-c2n[nH]c(=S)n2-c2ccccc2)cc1,21%,-10%[1.84 µM],i,4%,i
Cc1ccc(SCC(=O)Nc2ccc(-c3nc4ccccc4[nH]3)cc2)cc1,13µM*,8%,i,?,i
COc1ccc(/C=N/NC(=O)c2ccn[nH]2)cc1COc1ccc(Cl)cc1Cl,12µM*,?,i,3%[38.3 µM],i
Cc1ccc(NC(=O)Cn2c(=O)oc3cc(S(=O)(=O)N4CCC(C)CC4)ccc32)cc1C,21µM*,?,?,5%,?
COc1ccc(Cl)cc1NC(=S)N(CCCN1CCOCC1)Cc1cn(C)c2ccccc12,?,23µM*,i,0%,?
Cc1nc2cc(NC(=O)[C@@H]3C[C@@H](Sc4ccccn4)CN3Cc3cccc(Cl)c3)ccc2s1,.,.,.,0%,.
Cc1cc(Cl)c2c(c1)[C@]1(C(=O)N2)[C@@H]2C(=O)N(Cc3ccccc3)C(=O)[C@@H]2[C@@H]2CCCN21,9%,16%,?,-2%,?
Cc1cc(C)n(-c2cc(C(C)(C)C)nc3c(-c4ccccc4)cnn23)n1,21µM*,1%,?,?,i
C[C@@]12C(=O)Nc3ccc(F)cc3C(=O)N1[C@H]1c3cc(Cl)ccc3OC[C@@H]1[C@@H]2c1ccccc1,18µM*,21µM*,i,2%,?
CN(Cc1ccc(Cl)c(Cl)c1)C(=O)c1ccccc1SCC(=O)N1CCCC1,-16%,1%,?,0%,?
O=C(CSc1nnc(-c2ccncc2)n1-c1ccccc1)Nc1ccc(F)cc1,.,.,i,1%,i
CN(C)CCCNC(=O)C(=O)Nc1ccc2c(c1)N(S(=O)(=O)c1cccs1)CCC2,?,2%,i,1%,?
COc1cc(OC)c2cc(C(=O)N/N=C/c3cccc(OC)c3O)[nH]c2c1,18%,3.3µM*,?,4%,?
SMILES,MCF10A rerep,SW480 rerep,KB-V1 cytotox,PINK1 expr mod,KB-3-1 tox
COc1ccc(S(=O)(=O)Cc2ccc(C(=O)N3CCN(c4cccc(C)c4C)CC3)o2)cc1,?,21µM*,?,1%,?
COc1cc(N2C(=O)C=CC2=O)ccc1N1C(=O)C=CC1=O,6.5µM*,13µM*,?,-6%,18µM*
Cc1nc2sccn2c1-c1csc(NCc2ccccc2)n1,1%,17%,13µM*,.,?
Cc1ccc(-c2cnn3c(N4CCOCC4)cc(C)nc23)cc1,-4%,-1%,i,1%,i
OC[C@@H]1CN(Cc2ccccc2)C[C@H](n2cnc3c(Nc4ccccc4)ncnc32)O1,.,.,i,4%,i
COc1cc2c(cc1OC)/C(=C/c1ccc(Br)cc1)C(=O)OC2,?,?,?,-4%,21µM*
COc1ccc(CNC(=O)CCC(=O)Nc2nnc(CC(C)C)s2)cc1,0%,2.9µM*,i,3%,i
CSc1cccc(NC(=O)CNC(=O)c2ccc3c(c2)OCO3)c1,-2%,-5%,i,0%,i
COc1ccc(CCNC(=O)C2CCCN(S(=O)(=O)N3CC(C)CC(C)C3)C2)cc1OC (stereo not drawn),8%,-18%,?,-2%,i
Cc1cccc(Nc2nc(N)nc(CCl)n2)c1,?,?,i,22%,?
Cc1ccc(Cc2nc3ccccc3nc2SCC(=O)NCc2ccccc2Cl)cc1,.,.,i,1%,i
O=C(Cc1n[nH]c(=O)c2ccccc12)OCC(=O)c1ccc(F)cc1,4%,0%,i,1%,i
Cc1ccc(S(=O)(=O)N2CCC(C(=O)NCCN3CCOCC3)CC2)cc1,.,.,i,-1%,i
CC(=O)N1Cc2cc(C(=O)NCC(F)(F)F)nc(-c3cccc(-c4cccnc4)c3)c2[C@H]1CCO,.,.,i,0%,i
C=CC[n+]1c(-c2ccc(Cl)cc2Cl)csc1Nc1ccc(NC(C)=O)cc1,?,23µM*,i,-1%,?
COc1ccccc1NC(=O)c1nnn(Cc2ccccc2)c1NC(=O)C(F)(F)F,15%,-4%,21µM*,?,18µM*
Cc1ccc(Nc2nc(-c3cccnc3)nc3ccccc23)cc1,15µM*,9.2µM*,?,4%,?
COc1ccc(OCCSc2nnc(CCNC(=O)c3ccc(Cl)c(Cl)c3)n2C)cc1,-23%,2%,i,1%[38.3 µM],i
C=C1NN(Cc2ccc(OC)cc2)C(=O)N1c1ccccc1,.,.,i,0%,i
Cc1cccc(Cn2c(NCCO)nc3c2c(=O)n(C)c(=O)n3C)c1,-11%,-4%,4.1µM*,7%[38.3 µM],?
CCOc1ccc(-c2cn3c(n2)sc2cc(C(=O)NCCCN(CC)CC)ccc23)cc1,.,.,?,2%,?
CN1/C(=N\O)c2cccc3cccc1c23,18µM*,19%,?,-1%,?
O=C(Nc1ccc2oc(-c3ccccc3)nc2c1)c1ccncc1,7%,-1%,8.2µM*,3%,?
Nc1c(Cl)ncnc1N/N=C/c1cccnc1,3.7µM*,-57%,i,0%,i
Cn1nnnc1Sc1ncnc2scc(-c3cccs3)c12,10µM*,?,?,0%,?
CCNc1ccc(S(=O)(=O)N(C)C)cc1NCC(=O)Nc1ccc(Br)cc1F,5%,2%,16µM*,6%,i
